D3 ag = qHTS of D3 Dopamine Receptor Agonist: qHTS | D(3) dopamine receptor (Homo sapiens), P35462 | D3R DiscoveRx beta-arrestin cells, luminescence, 90 min | max activation, % | 0.58% of 410,000 active | AID 652048, 2013; in the data active = max activation above about 30%; note: 0% is about no effect
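Agonist-mode cell screen: cells plated at 1500/well and incubated overnight at 37 °C, then exposed to library compounds for 90 min at 37 °C. Detection reagent was added for 30–60 min at room temperature, and luminescence was read.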
GLP-1R agonist = qHTS of GLP-1 Receptor Agonists; 0.007% of 380,000 active; HEK293 GLP-1R CRE-luciferase, luminescence, 4-6 h; cells express a hypersensitive GLP-1R form; Potency, µM (doses to about 45.6 µM), for inactives: top-dose activation, hits mostly activators; AID 624172, 2012; note: potency is the fitted concentration of half-maximal effect; % of control where 0% means no effect
Target sequence (P43220 whole entry, looked up): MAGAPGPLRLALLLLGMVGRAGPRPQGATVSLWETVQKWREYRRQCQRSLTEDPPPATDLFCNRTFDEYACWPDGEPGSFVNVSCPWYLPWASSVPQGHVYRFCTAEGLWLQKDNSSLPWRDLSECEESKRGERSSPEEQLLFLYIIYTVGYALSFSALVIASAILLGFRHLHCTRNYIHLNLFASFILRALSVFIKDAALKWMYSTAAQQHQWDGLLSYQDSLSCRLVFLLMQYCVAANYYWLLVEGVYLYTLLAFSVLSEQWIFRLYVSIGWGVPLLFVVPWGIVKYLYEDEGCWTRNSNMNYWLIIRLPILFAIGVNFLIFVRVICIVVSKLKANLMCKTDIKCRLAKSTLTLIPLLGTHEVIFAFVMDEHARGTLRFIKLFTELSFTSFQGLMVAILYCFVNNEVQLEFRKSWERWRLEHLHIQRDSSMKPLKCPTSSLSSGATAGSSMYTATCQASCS
DRD3 antagonist = qHTS of D3 Dopamine Receptor Antagonist: qHTS. D(3) dopamine receptor (Homo sapiens), P35462. 2.5% of 360,000 active. AID 652054, 2013. D3R cells, DiscoveRx beta-arrestin luminescence, antagonist mode; hits give low values. max response, negative = inhibition, %; in the data active = max response below about -50%; inconclusive = no clear call, values can overlap the other calls; note: % is set by controls: 0 for no effect and ±100 for the full control effect
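Cells expressing the human receptor were seeded at 1500 cells/well, incubated overnight at 37 degrees C in 5% CO2, then exposed to library compounds with dopamine controls for 90 minutes at 37 degrees C before luminescent detection.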
HEK293 tox = qHTS of GLP-1 Receptor Inverse Agonists: Cytotox Screen. 0.13% of 410,000 active. Potency, µM (titrated, usually from 38.3 µM), for inactives: top-dose activity change, negative = inhibition, usual class: inhibitors. AID 624418, 2012. HEK293 cAMP-luciferase reporter cells, luminescence, 24 h;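 note: loss of luciferase light is scored as toxicity; potency is the fitted concentration of half-maximal effect; % is set by controls: 0 for no effect and ±100 for the full control effect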
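Seeding density was 200 cells/uL; after overnight-length (12 h) culture, 23 nL compounds went on for 24 h at 37 °C. Readout used a luciferase detection reagent, luminescence taken after 12 min at room temperature.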
ClpP mod = qHTS Assay for Activators of ClpP; ATP-dependent Clp protease proteolytic subunit (Bacillus subtilis (strain 168)), P80244; purified B. subtilis ClpP, FRET peptide cleavage, 20 min; Potency, µM (highest dose often 57.5 µM), for inactives: top-dose activity change, negative = active; 1.9% of 340,000 active; active = well fitted falling curve with a large enough effect; inconclusive = small, poorly fitted or top-dose-only effect; inactive = no such curve, though single readings can be large or run the other way; note: potency is the fitted concentration of half-maximal effect; the source files actives as falling curves though it sought activators and does not explain the sign; nearly all actives have a fitted effect of over 65% in size
Target sequence (P80244 whole entry, looked up): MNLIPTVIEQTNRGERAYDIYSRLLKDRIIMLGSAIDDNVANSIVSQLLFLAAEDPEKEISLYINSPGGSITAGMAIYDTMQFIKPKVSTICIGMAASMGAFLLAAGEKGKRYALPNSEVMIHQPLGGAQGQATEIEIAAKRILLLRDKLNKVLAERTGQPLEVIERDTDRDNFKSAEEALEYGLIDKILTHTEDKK
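Purified B. subtilis ClpP, 10 microg/mL final in Tris/HCl pH8 with KCl, BSA, glycerol and Tween-20, cleaved an Abz/nitrotyrosine-quenched decapeptide. Fluorescence (ex 320, em 430) was read at 0 and 20 min at room temperature. Delta was normalized to 5.8 microM ADEP and DMSO/no-enzyme controls.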
GLP1R inv ag = qHTS of GLP-1 Receptor Inverse Agonists (Inhibition Mode); Potency, µM (titrated, usually from 38.3 µM), without a hit: at the highest dose activity change, negative = inhibition, hits mostly inhibitors; HEK293 GLP-1R CRE-luciferase, luminescence, 24 h; GLP-1R form is constitutively active; Glucagon-like peptide 1 receptor (Homo sapiens), P43220; 1.6% of 410,000 active; note: potency is the fitted concentration of half-maximal effect; % is set by controls: 0 for no effect and ±100 for the full control effect; nearly all actives have a fitted effect of over 55% in size
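Cells are plated, allowed 12 hours at 37 deg C, then treated with compounds for 24 hr before luciferase detection reagent is added and luminescence is read after 12 min at room temperature. The HEK293 line carries constitutively active GLP-1R with a cAMP-responsive reporter.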
* marks the source's active call; other numbers are inactive results; ? = inconclusive; / = no result shown. An excerpt weighted towards active compounds, which were near 5.7% of everything screened. Unless noted, calls come from the whole dose curve; as a rule, active = well fitted curve in the direction sought with a large enough effect; inconclusive = small, poorly fitted or top-dose-only effect, or another doubt; inactive = no such curve, though single readings can be large; an effect the other way counts as inactive or inconclusive.

SMILES	D3 ag	GLP-1R agonist	DRD3 antagonist	HEK293 tox	ClpP mod	GLP1R inv ag
CCn1c2ccccc2c2cc(/C=C3/C=Cc4ccccc43)ccc21	/	/	/	/	-2%	/
CCOC(=O)C1CCCN(CCC(C)c2ccccc2)C1 (centres undefined)	-28	-5%	-61*	-7%	0%	-10%
CCc1nnc(NC(=O)CCC(=O)N2CCN(Cc3ccc(C)cc3C)CC2)s1	-14	-4%	2	-14%	/	?
CCOc1ccccc1CN1CCc2nc(N3CCN(c4ccccc4F)CC3)ncc2C1	-17	/	/	2%	?	10µM*
CCOCCCNC(=O)c1cc(Sc2cccc(Cl)c2)nc2ccccc12	1	8%	/	-4%	-1%	?
OC(CNCc1ccco1)COc1ccccc1 (centres undefined)	-22	8%	-55*	0%	14µM*	-21%
Cn1c(C(=O)NCCN2CCCCCC2)cc2c(=O)n(C)c3ccccc3c21	-10	13%	-2	-14%	4%	8%
Cc1cc(Nc2cccc(C(F)(F)F)c2)nc2ccc(NC(=O)c3ccc(N(C)C)cc3)cc12	-12	/	/	-5%	5%	?
CCCS(=O)(=O)NC(=O)C1(C)CCN(C(=O)c2ccc(OC)c(F)c2)C1 (centres undefined)	-1	-6%	1	3%	0%	10%
COc1ccc(-c2cc(C(F)(F)F)n3nc(C(=O)NCCCn4ccnc4)cc3n2)cc1	0	8%	5	63%	28µM*	?
COc1ccc(CN2CCSCC2)c(OC)c1C	7	-9%	-1	-22%	0%	-10%
O=C(NCc1ccc2c(c1)CCN2C(=O)c1ccc(F)cc1)c1ccco1	1	/	/	2%	0%	-10%
Cc1ccc(NC(=S)NNC(=O)c2nn(C)cc2Cl)cc1	-2	-10%	-54*	-20%	1%	7%
CCOc1ccccc1CNC(=O)CCn1ccc2cc(S(=O)(=O)N3CCC(C)CC3)ccc21	-9	/	/	-7%	-3%	?
CCCCNCCCOc1ccc(C)cc1Br	0	-8%	-67*	-26%	-6%	?
CC1CCCC(NC(=O)c2ccc3c(=O)n(CC4CCCO4)c(=O)[nH]c3c2)C1C (centres undefined)	0	-4%	37	77%	25µM*	9%
COc1ccc(OC2CCN(S(=O)(=O)c3ccc(OC)cc3)CC2)cc1	-5	5%	-15	10%	-3%	10µM*
CC(NC(=O)c1ccccc1O)c1ccccc1 (centres undefined)	14	0%	7	11%	16µM*	8%
CCCCC1(CC)SCC(=O)NC1=O (centres undefined)	6	0%	9	-3%	0%	-17%
CCCCCCn1cc(CN2CC(N3CCCC3)CS2(=O)=O)nn1 (centres undefined)	7	-1%	20	10%	-3%	9%
CC(C)(C)N(Cc1cc2ccccc2[nH]c1=O)C(=O)c1cccc([N+](=O)[O-])c1	47*	0%	-17	-3%	-4%	-30%
CN1CCOC(c2ccccc2)c2ccccc2C1 (centres undefined)	-39	19%	-17	3%	-1%	-14%
CCN1C(=O)C(CC(=O)NCCc2ccccc2)N(NC(=O)c2ccc(Br)cc2)C1=S (centres undefined)	1	-2%	7	-9%	0%	10µM*
O=C(Nc1c(C(=O)O)[nH]c2ccccc12)NC1CCCCC1	0	9%	-23	14%	7.9µM*	2%
COc1ccc(CCN2CCCn3c2nc2c3c(=O)n(C)c(=O)n2C)cc1OC	-8	10%	5	2%	/	68%
SMILES	D3 ag	GLP-1R agonist	DRD3 antagonist	HEK293 tox	ClpP mod	GLP1R inv ag
COc1ccc(-n2ncc(C(=O)N3CCc4ccccc4C3)c2C2CCN(C(=O)OC(C)(C)C)CC2)cc1	5	/	/	3%	0%	-1%
Cc1cc(NS(=O)(=O)c2ccc(NC(=S)NC(=O)c3cccnc3)cc2)no1	-15	-2%	-51*	-6%	/	27%
O=C1NC(=O)c2c(NC(=O)C3CCCO3)cccc21 (centres undefined)	5	8%	36	-6%	16µM*	-15%
COc1ccccc1-c1cc2nc(C)c(CCC(=O)Nc3ccc(Br)c(C)c3)c(C)n2n1	6	-1%	/	0%	4%	9%
Cc1nn(-c2ccc(N3CCOCC3)nn2)c(C)c1CCC(=O)NCc1ccc(OC(C)C)cc1	5	/	/	5%	-4%	4%
CCC(=NN=C(CC)c1ccccc1O)c1ccccc1O	45*	-1%	27	24%	-1%	-13%
O=C(C=Cc1ccc2c(c1)OCO2)OCC=Cc1ccc2c(c1)OCO2	6	5%	11	-6%	/	?
CC(C)COC(=O)N1CCCCC1c1cc(C(=O)Nc2ccc3c(c2)OCO3)no1 (centres undefined)	-9	23%	-16	-2%	-4%	?
COc1ccc2oc(C(=O)OC(C)C(=O)N(C)c3ccccc3)c(C)c2c1 (centres undefined)	-9	-2%	-14	-2%	22µM*	?
CCOc1cc(C(=O)N(C)Cc2cc3cc(OC)ccc3[nH]c2=O)cc(OCC)c1OCC	2	3%	-1	26%	-3%	7%
O=C(Nc1nc2ccc(F)cc2s1)c1ccccn1	-25	-2%	-73*	?	/	?
Cc1cccc(C(=O)Nc2ccc(-c3nc4cc(C(C)C)ccc4o3)cc2)c1	17	/	/	-19%	?	?
O=C(CCC1N=C2c3ccccc3N=C(SCC(=O)Nc3ccc(F)cc3)N2C1=O)NCc1ccco1 (centres undefined)	-3	/	/	-13%	1%	9%
COc1cccc(CN2c3ccccc3-c3nc(SCC(=O)Nc4cccc(C)c4)ncc3S2(=O)=O)c1	4	0%	/	-2%	4%	-10%
CC1CCN(C(=O)c2[nH]cnc2C(=O)Nc2ccc(Cl)cc2)CC1	45*	-5%	9	10%	2%	?
CCOC(=O)C1CCN(C2CCN(Cc3nc(-c4ccccc4)no3)CC2)CC1	4	7%	7	-2%	/	8%
